Records with an inconclusive call do not appear. Activity calls are given as the source filed them. Unless noted, calls follow the shape of the dose curve; as a rule, active = well fitted curve in the direction sought with a large enough effect; inconclusive = small, poorly fitted or top-dose-only effect, or another doubt; inactive = no such curve, though single readings can be large; an effect the other way counts as inactive or inconclusive.
Columns and labels:
[1] = qHTS profiling of the MIPE4 collection as inhibitors of Plasmodium falciparum (3D7) proliferation (AID 743344; call rule not given here;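 also: scaled between DMSO vehicle wells and 0.29 µM artemisinin as full inhibition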); conditions: P. falciparum 3D7 in erythrocytes, SYBR Green DNA fluorescence, 72 h; at 28.5 µM unless noted
Procedure, shortened: (§1)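 Erythrocytes infected with P. falciparum (0.3% parasitemia, 2.5% hematocrit) incubated with compounds 72 h at 37 C, 5% CO2. Lysis with saponin/Triton buffer containing SYBR Green I, overnight at room temperature in the dark; DNA fluorescence (485/535 nm) normalised to 0.29 uM artemisinin and DMSO.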

[2] = qHTS profiling of the MIPE4 collection as inhibitors of Plasmodium falciparum (DD2) proliferation (AID 743345; call rule not given here); conditions: P. falciparum Dd2 in erythrocytes, SYBR Green DNA, 72 h; at 28.5 µM unless noted
Procedure, shortened: as §1

[3] = qHTS profiling of the MIPE4 collection as inhibitors of Plasmodium falciparum (DD2) proliferation (Rep 2) (AID 743346; call rule not given here); conditions: P. falciparum Dd2 in erythrocytes, SYBR Green DNA, 72 h; at 28.5 µM unless noted
Procedure, shortened: as §1

[4] = qHTS profiling of the MIPE4 collection as inhibitors of Plasmodium falciparum (HB3) proliferation (AID 743347; call rule not given here;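 also: plate controls were DMSO vehicle wells for no effect and artemisinin wells for full effect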); conditions: P. falciparum HB3 in erythrocytes, SYBR Green DNA, 72 h; at 28.5 µM unless noted
Procedure, shortened: as §1

[5] = High-throughput drug toxicity screening in the BPDCN cell line Gen2.2 (AID 1224824; call rule not given here); conditions: Gen2.2 BPDCN cells; at 45.8 µM (top of the series) unless noted
Procedure, shortened: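 CellTiter-Glo luminescence after 48 h compound exposure of Gen2.2 cells; percent activity set with DMSO as 100% and bortezomib (9.2 uM final) as 0%. Cells seeded at 500 per well, RPMI + 10% FBS, 37 °C.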

[6] = High-throughput drug toxicity screening in the BPDCN cell line Cal-1 (AID 1224825; call rule not given here); conditions: Cal-1 BPDCN cell viability, qHTS; at 45.8 µM (top of the series) unless noted
Procedure, shortened: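 500 Cal-1 cells/well, RPMI + glutamine + 10% FBS (phenol red-free); cpd added by pin tool; 48 h, 37C, 5% CO2; CTG 15 min RT, lumi read. Normalised: DMSO 100%, bortezomib 9.2 uM 0%.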

[7] = qHTS assay for measurement of the activity of small molecule inhibitors on Zika virus induced Caspase-3 activity in human iPSC derived neural progenitor cells (hNPCs) (AID 1224857); also: % of control where 0% means no effect; nearly all actives have a fitted effect of over 65% in size
Procedure, shortened: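 In medium with heparin 2 ug/ml and cyclopamine 2 uM, hNPCs (350 cells/well) received compound for one hour and then Zika virus at 2 FFU/cell; caspase activity was measured by Caspase-Glo 3/7 luminescence 6 h post-infection.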

[8] = qHTS assay for measurement of the activity of small molecule inhibitors on Zika virus induced Caspase-3 activity in human astrocytoma cells (AID 1224859);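 also: plate controls were ZIKV-infected untreated cells for no effect and uninfected cells for full effect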
Procedure, shortened: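 A cell-based luminescent caspase-3/7 assay used SNB-19 cells infected with ZIKV (2 FFU/cell) for 6 h following 1 h compound pretreatment.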

[9] = qHTS Screen of the MIPE 4.0 Collection Against Ewings Sarcoma (RDES) (AID 1259252); also: nearly all actives have a fitted effect of over 35% in size; also: potency is read from the fitted curve at half-maximal effect
Procedure, shortened: (§2)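 CellTiter-Glo luminescence after 48 h compound exposure (titration) gave viability; percent activity used DMSO-treated cells as no inhibition and medium-only wells as full inhibition. Cells grown in RPMI/5% FBS, dosed 4 h post-seeding.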

[10] = qHTS Screen of the MIPE 4.0 Collection Against Ewings Sarcoma (TC71) (AID 1259253); also: nearly all actives have a fitted effect of over 40% in size; also: potency is read from the fitted curve at half-maximal effect
Procedure, shortened: as §2

[11] = qHTS profiling for inhibitors of Plasmodium falciparum (HB3) proliferation (AID 743324); conditions: Plasmodium falciparum HB3 blood-stage proliferation; at 28.7 µM (top of the series) unless noted;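 also: 100% = DMSO vehicle wells and 0% = artemisinin-treated control wells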
Procedure, shortened: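 P. falciparum HB3 grown in erythrocytes (0.3% parasitemia, 2.5% hematocrit final) with compound for 72 h at 37 C, 5% CO2. Parasite DNA detected by SYBR Green after saponin/triton lysis overnight; normalized to 0.29 uM artemisinin and DMSO.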

[12] = Identifying Small Molecule Inhibitors of Pancreatic Cancer Stem Cells (A2780, Spheroid) (AID 1259357); conditions: Potency: A2780 spheroid viability;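 also: compound exposure lasted 48 h before the ATP luminescence read; 100% = DMSO treated cells and 0% = wells without cells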
Procedure, shortened: (§3)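 Monolayer and spheroid cultures are compared. Spheroids form over 14 days in stem cell medium on hydrogel-coated low-attachment plates, then are exposed to compound for 48 h before CellTiter-Glo luminescence.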

[13] = Identifying Small Molecule Inhibitors of Pancreatic Cancer Stem Cells (SN12C, Spheroid) (AID 1259360); conditions: Potency: SN12C spheroid viability; also: potency is read from the fitted curve at half-maximal effect;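 as to viability (% of control): 100% = DMSO-treated cells and 0% = wells without cells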
Procedure, shortened: as §3

[14] = Identifying Small Molecule Inhibitors of Pancreatic Cancer Stem Cells (Panc1, Adherent) (AID 1259362); conditions: Potency: viability; also: potency is read from the fitted curve at half-maximal effect;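 as to viability, % of control: compound exposure lasted 48 h before the viability read; plate controls were DMSO-treated cells for no effect and cell-free media wells for full effect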
Procedure, shortened: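 After a 4 h attachment period, compounds were pinned into wells and cultures held 48 h under standard incubator conditions. Viability was then measured as CellTiter-Glo luminescence following 10 min at room temperature.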

[15] = qHTS assay to identify small molecule inhibitors of chordoma cells - UCH-1 (AID 1259355); also: % is scaled to controls: 0 for no effect and ±100 for the full control effect; nearly all actives have a fitted effect of over 55% in size
Procedure, shortened: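 Seed 800 cells per well; incubate overnight at 37 C, 5% CO2. Add test compounds (15 concentrations), then the auranofin–topoisomerase-agent combination. Incubate 48hr, add CellTiter-Glo, wait 30min, read luminescence.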

[16] = qHTS assay to identify small molecule inhibitors of chordoma cells - UCH-2 (AID 1259356); also: % is scaled to controls: 0 for no effect and ±100 for the full control effect
[17] = qHTS Screen of the MIPE 4.0 Collection Against Ewings Sarcoma (EW8) (AID 1259255);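 also: 100% = DMSO-treated cells and 0% = medium-only wells without cells; nearly all actives have a fitted effect of over 35% in size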
Procedure, shortened: as §2

[18] = qHTS Screen of the MIPE 4.0 Collection Against Ewings Sarcoma (TC32) (AID 1259256);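 also: 100% = DMSO-treated cells and 0% = medium-only wells without cells; nearly all actives have a fitted effect of over 45% in size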
Procedure, shortened: as §2

[19] = Identifying Small Molecule Inhibitors of Pancreatic Cancer Stem Cells (A278, Adherent) (AID 1259361); also: nearly all actives have a fitted effect of over 35% in size;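 as to viability (% of control): 100% = DMSO-treated cells and 0% = cell-free media-only wells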
Procedure, shortened: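 Cytotoxicity read by CellTiter-Glo luminescence after 48 h compound exposure at 37C; percent activity scaled between DMSO-treated cells and cell-free wells. Spheroid formats used cells pre-formed 14 days in stem cell media on hydrogel.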

[20] = Identifying Small Molecule Inhibitors of Pancreatic Cancer Stem Cells (Panc1, Spheroid) (AID 1259359);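 also: potency is read from the fitted curve at half-maximal effect; compound exposure lasted 48 h before reading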
Procedure, shortened: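 Spheroids grown 14 days in stem cell media on hydrogel-coated nonadherent plates; 2D lines seeded directly. Compounds added after 4 h attachment, 48 h at 37C, 5% CO2; CellTiter-Glo luminescence normalized to DMSO (no inhibition) and no-cell wells (full inhibition).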

For `CCCCC(C)(C)[C@H](O)C=C[C@H]1[C@H](O)CC(=O)[C@H]1CC=CCCCC(=O)O`, the parasite growth, % of DMSO control [1] was 76.7%, the parasite growth remaining, % of DMSO control (lower = more inhibition) [2] was 135% and the parasite growth, % of control (lower = inhibition) [3] was 39.2%. The growth, % of control [4] was 75.8%, the cell viability, % of control (lower = more cytotoxic) [5] was 29.2% and the viability (% of control) [6] was 11.7%. The Potency [7] was “inactive”, the Potency [8] was “inactive” and the Potency [9] was “inactive”. The Potency [10] was 18.7 µM (active).
In the case of `COc1ccc(-c2oc3c(CC=C(C)C)c(O)cc(O)c3c(=O)c2O)cc1`, the parasite growth, % of DMSO control [1] is reported as 4.59%, the parasite growth remaining, % of DMSO control (lower = more inhibition) [2] is reported as 9.79% and the parasite growth, % of control (lower = inhibition) [3] is reported as 11.9%. It also gave a growth, % of control [4] of 4.42%, a cell viability, % of control (lower = more cytotoxic) [5] of 188% and a viability (% of control) [6] of 45.1%. The Potency [7] was “inactive”, the Potency [8] was “inactive” and the Potency [9] was 14.8 µM (active). For the same compound, the Potency [10] was 18.7 µM (active).
`Cc1cccc(Nc2nc(N[C@@H]3CCCC[C@H]3N)ncc2C(N)=O)c1` showed a remaining proliferation (% of control), lower = more inhibition [11] of 0.632%, a parasite growth, % of DMSO control [1] of 5.2% and a parasite growth remaining, % of DMSO control (lower = more inhibition) [2] of 10.2%. The parasite growth, % of control (lower = inhibition) [3] was 7.28%, the growth, % of control [4] was 2.45% and the cell viability, % of control (lower = more cytotoxic) [5] was 2.09%. For the same compound, the viability (% of control) [6] was 2.41%, the Potency [7] was “inactive” and the Potency [8] was “inactive”. For the same compound, the Potency [9] was 16.6 µM (active), the Potency [10] was 18.7 µM (active) and the Potency [12] was “inactive”. The Potency [13] was “inactive” and the Potency [14] was 26.4 µM (active).
In the case of `CS(=O)(=O)c1ccc(C2=C(c3ccccc3)C(=O)OC2)cc1`, the parasite growth, % of DMSO control [1] is reported as 94.3%, the parasite growth remaining, % of DMSO control (lower = more inhibition) [2] is reported as 83.1% and the parasite growth, % of control (lower = inhibition) [3] is reported as 70.8%. For the same compound, the growth, % of control [4] was 58.5%, the cell viability, % of control (lower = more cytotoxic) [5] was 123% and the viability (% of control) [6] was 109%. For the same compound, the Potency [7] was “inactive”, the Potency [8] was “inactive” and the Potency [9] was “inactive”. The Potency [10] was 18.7 µM (active), the outcome [15] was “inactive” and the outcome [16] was “inactive”.
Compound `COc1cc2ncnc(Nc3cc(Br)c(O)c(Br)c3)c2cc1OC` has a parasite growth, % of DMSO control [1] of 10.7%, a parasite growth remaining, % of DMSO control (lower = more inhibition) [2] of 54.4% and a parasite growth, % of control (lower = inhibition) [3] of 43.2%. For the same compound, the growth, % of control [4] was 5.25%, the cell viability, % of control (lower = more cytotoxic) [5] was 15.7% and the viability (% of control) [6] was 11%. For the same compound, the Potency [7] was “inactive”, the Potency [8] was “inactive” and the Potency [9] was 0.0418 µM (active). For the same compound, the Potency [10] was 0.059 µM (active).
For `CCc1cc(-c2n[nH]c(C)c2-c2ccc3c(c2)OCCO3)c(O)cc1O`, the remaining proliferation (% of control), lower = more inhibition [11] was 74.6%, the parasite growth, % of DMSO control [1] was 49.4% and the parasite growth remaining, % of DMSO control (lower = more inhibition) [2] was 57.9%. For the same compound, the parasite growth, % of control (lower = inhibition) [3] was 31.5%, the growth, % of control [4] was 39.1% and the cell viability, % of control (lower = more cytotoxic) [5] was 7.68%. For the same compound, the viability (% of control) [6] was 9.12%, the Potency [7] was “inactive” and the Potency [8] was “inactive”. For the same compound, the Potency [9] was 9.35 µM (active) and the Potency [10] was 8.33 µM (active).
`Cn1cc(-c2ccc3nnc(Sc4ccc5ncccc5c4)n3n2)cn1` gave a remaining proliferation (% of control), lower = more inhibition [11] of 72.7%, a parasite growth, % of DMSO control [1] of 36.1% and a parasite growth remaining, % of DMSO control (lower = more inhibition) [2] of 86.3%. It also gave a parasite growth, % of control (lower = inhibition) [3] of 42.5%, a growth, % of control [4] of 43.3% and a cell viability, % of control (lower = more cytotoxic) [5] of 121%. The viability (% of control) [6] was 102%, the Potency [7] was “inactive” and the Potency [8] was “inactive”. For the same compound, the Potency [9] was 20.9 µM (active), the Potency [17] was “inactive” and the Potency [18] was “inactive”. The Potency [13] was “inactive”, the IC50 (viability decrease) [19] was “inactive” and the Potency [14] was “inactive”.
`CC(C)(C)c1[nH]cnc1C=c1[nH]c(=O)c(=Cc2ccccc2)[nH]c1=O` showed a parasite growth, % of DMSO control [1] of 20.3% [at 57.5 µM], a parasite growth, % of control (lower = inhibition) [3] of 23.1% [at 57.5 µM] and a growth, % of control [4] of 7.41% [at 57.5 µM]. The cell viability, % of control (lower = more cytotoxic) [5] was 15.7% [at 92.2 µM], the viability (% of control) [6] was 5.98% [at 92.2 µM] and the Potency [7] was “inactive”. The Potency [8] was “inactive”, the Potency [9] was “inactive” and the Potency [17] was “inactive”. The Potency [18] was “inactive”, the Potency [20] was 0.0019 µM (active) and the Potency [13] was 14.8 µM (active). For the same compound, the IC50 (viability decrease) [19] was 0.0166 µM (active) and the Potency [14] was 0.0187 µM (active).
Compound `O=C(Nc1cccc2c(=O)cc(-c3nn[nH]n3)oc12)c1ccc(OCCCCc2ccccc2)cc1` has a parasite growth remaining, % of DMSO control (lower = more inhibition) [2] of 31.5%, a growth, % of control [4] of 7.59% and a cell viability, % of control (lower = more cytotoxic) [5] of 51.3%. For the same compound, the viability (% of control) [6] was 26.2%, the Potency [7] was “inactive” and the Potency [8] was “inactive”. The Potency [9] was 16.6 µM (active) and the Potency [10] was 18.7 µM (active).
For `CN(C)CCN(Cc1ccc(Cl)cc1)c1ccccn1`, the parasite growth, % of DMSO control [1] was 38.2%, the parasite growth remaining, % of DMSO control (lower = more inhibition) [2] was 50.5% and the parasite growth, % of control (lower = inhibition) [3] was 28.6%. It also gave a growth, % of control [4] of 53%, a cell viability, % of control (lower = more cytotoxic) [5] of 86.6% and a viability (% of control) [6] of 37.6%. For the same compound, the Potency [7] was “inactive”, the Potency [8] was “inactive” and the Potency [9] was 23.5 µM (active). The Potency [10] was 20.9 µM (active).
For `COc1ccc(CCN(C)CCCOc2ccc(S(=O)(=O)c3[nH]c4ccccc4c3C(C)C)cc2)cc1OC`, the remaining proliferation (% of control), lower = more inhibition [11] was -1.05%, the parasite growth, % of DMSO control [1] was 31.8% and the parasite growth remaining, % of DMSO control (lower = more inhibition) [2] was 26.3%. The parasite growth, % of control (lower = inhibition) [3] was 16.3%, the growth, % of control [4] was 42.9% and the cell viability, % of control (lower = more cytotoxic) [5] was 14.1%. The viability (% of control) [6] was 9.08%, the Potency [7] was “inactive” and the Potency [8] was “inactive”. For the same compound, the Potency [9] was “inactive”, the Potency [10] was “inactive” and the Potency [14] was 26.4 µM (active).

Source: PubChem BioAssay (NCATS)
